Several values for one entry are separate records, joined by “and”; a condition that tells them apart may be missing. Equal entries are not always repeated. This is part of a sample that, as a whole, favours compounds with a hit. Of some 83,000 tested, about 20% had one in any assay.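 Growth was measured after 48 h exposure to one concentration of compound in 96-well plates. Values under 10 count as active.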 A number with no mark means an inactive call. Activity calls are given as the source filed them.
system: MDA-MB-468 breast; assay: NCI-60 one-dose screen, 48 h (100 = growth as untreated, 0 = no growth, -100 = all killed); conditions: 10 µM unless noted

| Structure (SMILES) | growth |
| --- | --- |
| COc1cc(-c2csc(NC(=O)c3cc(C(F)(F)F)cc(C(F)(F)F)c3)n2)cc(OC)c1OC | 6.71% (active) |
| CCCCCCCCCCCCCCCCCC1=NCCN1CCO | 102% |
| COc1c(C)c2c(c(O)c1C/C=C(\C)CCC(=O)OCCN1CCOCC1)C(=O)OC2 | 32.6% |
| C=CCn1c(SCC(=O)Nc2ccc(C(=O)/C=C/c3ccc(Cl)cc3)cc2)nnc1-c1ccc(Cl)c(Cl)c1 | 81.5% |
| COc1cc2ncnc(Nc3ccc(O)cc3)c2cc1OC | 17.6% |
| Nc1ncn([C@@H]2O[C@H](CO)[C@@H](O)C2(F)F)c(=O)n1 | 71.4% |
| O=C(CN1CCOCC1)N1CCOCC1 | 108% and 116% |
| Oc1cc(O)c2c(=S)cc(-c3ccc(Cl)cc3)oc2c1 | -6.34% (active) |
| CC(=O)N1c2ccccc2NC2=C(C(=O)NC2(C)C)C1c1ccco1 (stereo not given) | 65.9% |
| Clc1cc(Cl)cc(N2N=C(c3cccc(Nc4ccncc4)c3)CC2c2ccccc2)c1 (stereo not given) | 37.9% |
| C=CC[N+]1(CCO)CCN=C1CCCCCCCCCCCCC (stereo not given) | -78.3% (active) |
| COc1cc2oc(-c3cccc(C(=O)Nc4ccc(Br)cc4)c3)cc(=O)c2c(OC)c1OC | 64.3% |
| CCc1cnc2ccccc2c1/C=C/c1ccc(N(C)C)cc1 | 24.9% |
| CCCCn1c(=O)c(-c2cc(-c3ccc(Cl)cc3)nc(-c3ccc(Cl)cc3)c2)cc2ccc(Cl)cc21 | 95% |
| CCOC(=O)c1c(Nc2ccccc2)nn2c(N)c(C#N)c(-c3ccccc3)nc12 | 62.4% |
| CNS(=O)(=O)Oc1ccc(-c2ccc3occc3c2)cc1 | 91.7% |
| C/C(=N/NC(N)=S)c1ccc(C)cc1 | 23.5% |
| COc1nc(OC)nc(-c2cc(C(=O)c3ccc(Br)cc3)n3cc(C)cc(C)c23)n1 | 51% |
| COC(=O)[C@]12CC[C@@H](C)[C@H](C)[C@@H]1C1=CC[C@@H]3[C@@]4(C)C(c5cnco5)=C[C@@](C)(CO)C4=CC[C@@]3(C)[C@]1(C)CC2 | 17% |
| NC(=O)C1=C[C@H]2[C@H]3C=C[C@@]2(O)C(=O)O[C@@H]3O1 | -5.42% (active) |

| Structure (SMILES) | growth |
| --- | --- |
| CN(C)CCCC1(c2ccc(F)cc2)OCc2cc(-c3cncc4ccccc34)ccc21 (stereo not given) | -4.62% (active) |
| C[C@@H](c1ccc2c(c1)[nH]c1ccc(Cl)cc12)c1nc2ccc(Cl)cc2[nH]1 | -37.4% (active) |
| COCCOC1=C(Cl)C(=O)c2ccccc2C1=O | -5.01% (active) |
| Cc1nc2ccc(Nc3nc(NCCN4CCOCC4)nc(Nc4ccc(F)cc4)n3)cc2n1Cc1ccccc1 | 14% |
| O=C(CCCn1c2c(sc3ccccc32)c(=O)n2nnc(-c3ccccc3)c12)NCCc1cnc[nH]1 | -91% (active) |
| O=C1/C(=C/C=C/c2ccco2)SC(=S)N1Cc1ccccc1 | 58.5% |
| CCC(C#N)(CC)c1ccccc1 | 105% |
| Cc1ccc(-c2csc(NC(=O)c3ccccc3CN3C(=O)c4ccccc4C3=O)n2)cc1 | 92.1% |
| CC(=O)Nc1cccc(-n2c(=O)n(C3CC3)c(=O)c3c(Nc4ccc(I)cc4F)n(C)c(=O)c(C)c32)c1 | 77.2% |
| COc1cc(C2C(C#N)=C(N)OC3=C2C(=O)c2ccccc2C3=O)cc(OC)c1OC (stereo not given) | 42.4% |
| C/C(=N\NC(N)=S)C(C)(C)O | 26.2% |
| Clc1ccc(-n2cnc3c(Cl)ncnc32)cc1Cl | 48.3% |
| COc1cc(/C=C/C(=O)c2ccccc2)cc(OC)c1OC | 64.7% |
| CCCC(=O)Oc1ccc(/C(=C(/CC)Cc2ccccc2)c2ccc(OCCN3CCCC3)cc2)cc1 | 42.8% |
| O=C1/C(=C/c2ccccc2)CN(CCC(=O)N2C/C(=C\c3ccccc3)C(=O)/C(=C/c3ccccc3)C2)C/C1=C\c1ccccc1 | 66.9% |
| COc1cc2cc(Oc3ccc(NC(=O)Nc4ccc(Cl)c(C(F)(F)F)c4)cc3)c(C)nc2cc1OC | -42.7% (active) |
| Cc1ccc(Cn2c(-c3cccs3)nc3ccccc32)cc1 | 67.5% |
| COc1ccc(/C=C(/C(=O)N2CCN(c3ccccc3)CC2)c2cc(OC)c(OC)c(OC)c2)cc1N | 11.7% |
| O=C(Nc1nc2ccc(F)cc2s1)c1cc(-c2ccc(F)cc2)n2nc(-c3ccccc3)cc2n1 | 92% |
| CN1CCN(C(=S)SCCCCOc2cc(=O)oc3ccccc23)CC1 | 56.3% |

Reference: PubChem BioAssay (NCI)
